Results as given in PubChem BioAssay.
For part of these data: Entries with a potency or affinity are not part of this list. Calls of active or inactive are those of the source.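 How the source made its calls, unless noted: active means hit in primary screen, with calcium signal over 5 SD above buffer well mean in both duplicates; inactive means the rest.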

Assays:
[1] = tested on: TRPC4 beta (transient receptor potential cation channel C4), mouse; test: activators of mouse TRPC4 channel, confirmation, cell-based, Fluo4 calcium, HEK293 TRPC4beta/mu-opioid, duplicates, 10 µM (AID 2426;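 active means fluorescence ratio normalized to control raised more than 50% in primary screen plus both repeat runs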;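 on activation: percent rise of integrated ratio over buffer wells lacking compound which define 0%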); settings: Fluo4 calcium fluorescence, at 10 µM; active compounds read high
[2] = tested on: transient receptor potential cation channel C4 beta (TRPC4), mouse; test: activators of mouse TRPC4 channel, confirmation, cell-based, second round, Fluo4, HEK293 TRPC4beta/mu-opioid, 1 µM (AID 2461;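 active means primary screen active and over 50% activation in each of two duplicate runs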;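 on activation: 0% = wells without test compound as baseline of integrated fluorescence ratio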); settings: Fluo4 calcium fluorescence, at 1 µM; active compounds read high
[3] = tested on: TRPC4 (transient receptor potential cation channel C4 beta), mouse; test: positive allosteric modulators of mouse TRPC4, confirmation, cell-based, second round, Fluo-4, HEK293 TRPC4beta/mu-opioid, 1 µM (AID 2554;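 active means primary screen hit whose fluorescence ratio, in both repeats, exceeds the weak agonist control mean by 3 SD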); settings: DAMGO EC20, Fluo-4 calcium flux, at 1 µM; active compounds read high
[4] = tested on: TRPC4 beta (transient receptor potential cation channel C4), mouse; test: positive allosteric modulators of mouse TRPC4, confirmation, cell-based, Fluo-4, HEK293 TRPC4beta/mu-opioid (AID 2555;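 active means primary screen hit whose calcium fluorescence ratio, in both repeats, exceeds the weak agonist control mean by 3 SD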); settings: DAMGO EC20, Fluo-4 calcium flux, at 10 µM; active compounds read high
[5] = target: Short transient receptor potential channel 4 (Mus musculus) (UniProt Q9QUQ5); test: inhibitors of mouse TRPC4 channel, confirmation, cell-based, Fluo4, HEK293 TRPC4beta/mu-opioid (AID 2636;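 active means calcium signal cut by more than 3 SD below the full-agonist control yet still positive, in both repeats and the earlier primary screen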); settings: DAMGO, Fluo4 calcium flux, at 10 µM; active compounds read high
[6] = target: Short transient receptor potential channel 4 (Mus musculus) (UniProt Q9QUQ5); test: inhibitors of mouse TRPC4 channel, confirmation, cell-based, second round, Fluo4, HEK293 TRPC4beta/mu-opioid, 1 µM (AID 2637;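 active means calcium signal ratio cut to more than 3 SD under the fully stimulated control mean yet still positive, in both repeats and the primary screen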); settings: Fluo4 calcium flux, DAMGO, at 1 µM; active compounds read high
[7] = target: Short transient receptor potential channel 4 (Mus musculus) (UniProt Q9QUQ5); test: TRPC4 positive allosteric modulators, dose response, cell-based, HEK293 TRPC4/mu-opioid, Fluo-4 calcium, EC20 DAMGO (AID 434941;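 active means earlier screen potentiator hit that boosts the TRPC4 ion channel at some dose, with a dose response; inactive means no potentiation, no dose response, or not a prior hit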;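 further: calcium entry triggered by an EC20 dose of DAMGO at the co-expressed mu-opioid receptor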)
[8] = target: Short transient receptor potential channel 4 (Mus musculus) (UniProt Q9QUQ5); test: mouse TRPC4 channel inhibitors, dose response, cell-based, HEK293 TRPC4/mu-opioid, Fluo-4 calcium (AID 434942;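 active means primary screen inhibitor hit that blocks the TRPC4 channel at some tested dose, yielding a dose curve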)
[9] = target: Short transient receptor potential channel 6 (Mus musculus) (UniProt Q61143); test: inhibition of mouse TRPC6 channel, confirmation, selectivity assay for TRPC4 inhibitor project, cell-based, HEK293, membrane potential dye, duplicate (AID 434948;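 active means active in primary screen and both duplicates, each dropping signal beyond three positive-control SD with fluorescence still positive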); settings: HEK293 TRPC6, membrane potential dye fluorescence, at 10 µM, stimulated with maximal-effect acetylcholine; active compounds read high
[10] = target: Short transient receptor potential channel 6 (Mus musculus) (UniProt Q61143); test: activation of mouse TRPC6 channel, confirmation, selectivity assay for TRPC4 activator project, cell-based, HEK293, membrane potential dye, duplicate (AID 434950;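 active means membrane potential signal rise above negative control mean plus 3 SD in both duplicates, also active in the earlier TRPC4 screen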;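 on activation: 0% = buffer only wells and 100% = acetylcholine maximal-effect wells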); settings: HEK293 TRPC6, membrane potential fluorescence, at 10 µM; active compounds read high
[11] = target: Short transient receptor potential channel 6 (Mus musculus) (UniProt Q61143); test: TRPC6 potentiation by TRPC4 potentiator hits, confirmation, selectivity assay for TRPC4 potentiator project, HEK293 cells, membrane potential dye, duplicate (AID 434952;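 active means compound raising the membrane signal above positive-control mean plus 3 SD in both repeats, and a primary screen hit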); settings: HEK293 TRPC6, membrane potential dye fluorescence, at 10 µM, maximal acetylcholine added after compound; active compounds read high
[12] = target: Short transient receptor potential channel 4 (Mus musculus) (UniProt Q9QUQ5); test: calcium flux activators in TRPC4/5HT1a cells, counter-screen for TRPC4 activator project, cell-based, second counter screen, HEK293 TRPC4/5HT1a, Fluo-4 (AID 434977;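 active means calcium signal rise above buffer-control mean plus 5 SD in both duplicates, and also a hit in the primary screen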;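 on activation: plate controls were assay buffer for no effect and maximal serotonin response for full effect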); settings: Fluo-4 calcium flux, at 10 µM; active compounds read high
[13] = calcium flux inhibitors in TRPC4/5HT1a cells, confirmation, counter-screen for TRPC4 inhibitor project, cell-based, second counter screen, HEK293 TRPC4/5HT1a, Fluo-4 (AID 434978;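 active means primary screen active whose calcium signal fell more than 3 SD beyond the full-serotonin control mean in both duplicate plates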;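 further: serotonin given first at submaximal then at maximal dose after compound preincubation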); settings: Fluo-4 calcium flux, at 10 µM, serotonin added to trigger calcium flux; active compounds read high
[14] = tested on: TRPC4 (mouse), co-expressed with 5HT1a in HEK293; test: calcium flux potentiators in TRPC4/5HT1a cells, confirmation, counter-screen for TRPC4 potentiator project, cell-based, second counter screen, HEK293 TRPC4/5HT1a, Fluo-4 (AID 434979;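 active means signal rise over 3 SD above mean of control wells given weak agonist, in both repeats and first screen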); settings: Fluo-4 calcium flux, at 10 µM, serotonin added at its EC20 dose; active compounds read high
[15] = calcium flux activation in mu-opioid HEK293 cells, confirmation, counter-screen for TRPC4 activator project, cell-based, HEK293 mu-opioid receptor line (AID 449723); settings: Fluo-4 calcium fluorescence, at 10 µM; active compounds read high;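 further: counter screen cells carry the mu-opioid receptor alone and lack TRPC4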
[16] = calcium flux enhancement in mu-opioid HEK293 cells, confirmation, counter-screen for TRPC4 allosteric potentiator project, cell-based, HEK293 mu-opioid receptor line (AID 449724;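 active means calcium signal rise more than 3 SD above the low-dose agonist control mean, in both duplicate plates and the primary screen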); settings: Fluo-4 calcium flux, at 10 µM, compound added before EC20 DAMGO stimulus; active compounds read high

Chain of Short transient receptor potential channel 6 (Mus musculus) (Q61143 whole entry, looked up): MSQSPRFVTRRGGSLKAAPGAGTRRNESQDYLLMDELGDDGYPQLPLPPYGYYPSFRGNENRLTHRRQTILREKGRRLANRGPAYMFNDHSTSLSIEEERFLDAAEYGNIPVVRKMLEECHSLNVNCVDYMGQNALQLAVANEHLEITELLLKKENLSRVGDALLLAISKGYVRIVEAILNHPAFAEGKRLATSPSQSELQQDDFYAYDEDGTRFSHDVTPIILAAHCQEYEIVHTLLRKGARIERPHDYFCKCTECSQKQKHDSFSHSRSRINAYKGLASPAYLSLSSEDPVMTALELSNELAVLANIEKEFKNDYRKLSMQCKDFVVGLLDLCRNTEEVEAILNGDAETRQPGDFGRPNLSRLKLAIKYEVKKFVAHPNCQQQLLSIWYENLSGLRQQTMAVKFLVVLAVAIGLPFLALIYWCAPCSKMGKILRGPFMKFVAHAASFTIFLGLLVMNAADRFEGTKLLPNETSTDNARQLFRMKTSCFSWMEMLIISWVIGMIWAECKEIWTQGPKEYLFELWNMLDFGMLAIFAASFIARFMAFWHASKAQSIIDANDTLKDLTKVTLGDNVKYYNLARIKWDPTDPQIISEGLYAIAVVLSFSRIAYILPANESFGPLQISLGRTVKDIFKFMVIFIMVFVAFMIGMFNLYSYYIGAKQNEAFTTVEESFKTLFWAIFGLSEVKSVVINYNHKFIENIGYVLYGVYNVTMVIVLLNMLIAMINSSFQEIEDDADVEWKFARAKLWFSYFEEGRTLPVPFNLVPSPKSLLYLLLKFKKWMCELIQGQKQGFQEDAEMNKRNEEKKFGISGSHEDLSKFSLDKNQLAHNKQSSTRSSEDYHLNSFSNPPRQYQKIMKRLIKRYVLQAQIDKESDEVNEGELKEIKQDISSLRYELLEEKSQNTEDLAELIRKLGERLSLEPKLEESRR
Chain of Short transient receptor potential channel 4 (Mus musculus) (Q9QUQ5 whole entry, looked up): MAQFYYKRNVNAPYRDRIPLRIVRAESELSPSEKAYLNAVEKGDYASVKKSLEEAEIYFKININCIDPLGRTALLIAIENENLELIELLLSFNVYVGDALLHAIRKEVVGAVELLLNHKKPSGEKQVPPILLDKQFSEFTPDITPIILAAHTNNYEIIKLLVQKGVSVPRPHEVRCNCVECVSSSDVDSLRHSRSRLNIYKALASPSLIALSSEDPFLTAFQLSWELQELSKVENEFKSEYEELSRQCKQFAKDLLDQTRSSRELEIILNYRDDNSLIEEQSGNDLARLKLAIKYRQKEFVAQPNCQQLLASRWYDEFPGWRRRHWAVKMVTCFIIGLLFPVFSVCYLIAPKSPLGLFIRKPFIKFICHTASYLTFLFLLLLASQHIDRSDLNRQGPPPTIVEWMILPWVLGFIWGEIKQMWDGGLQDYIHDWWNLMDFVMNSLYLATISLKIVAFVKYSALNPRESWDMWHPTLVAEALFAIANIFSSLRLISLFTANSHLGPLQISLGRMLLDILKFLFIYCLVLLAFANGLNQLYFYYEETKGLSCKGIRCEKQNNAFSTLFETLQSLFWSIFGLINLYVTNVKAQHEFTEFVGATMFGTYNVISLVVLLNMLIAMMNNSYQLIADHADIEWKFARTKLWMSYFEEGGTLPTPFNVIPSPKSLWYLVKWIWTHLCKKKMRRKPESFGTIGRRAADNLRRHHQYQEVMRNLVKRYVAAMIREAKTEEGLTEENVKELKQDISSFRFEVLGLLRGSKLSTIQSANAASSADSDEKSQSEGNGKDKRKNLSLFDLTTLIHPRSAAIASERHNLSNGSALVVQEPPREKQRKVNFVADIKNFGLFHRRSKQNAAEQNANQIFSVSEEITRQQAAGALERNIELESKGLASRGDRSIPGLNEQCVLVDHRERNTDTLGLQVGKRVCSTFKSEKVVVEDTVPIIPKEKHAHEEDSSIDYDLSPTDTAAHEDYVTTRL

## CN1CCN(c2ccc(C(F)(F)F)cc2NC(=O)Nc2ccccc2)CC1
[1]
  activation: 103% (active)
[2]
  outcome: inactive
[3]
  potentiation: 24% (active)
[4]
  outcome: inactive
[5]
  outcome: inactive
[6]
  outcome: inactive
[7]
  outcome: inactive
[8]
  outcome: inactive
[9]
  outcome: inactive
[10]
  outcome: inactive
[11]
  outcome: inactive
[12]
  activation: 28.6% (active)
[13]
  outcome: inactive
[14]
  potentiation: 33.3% (active)
[15]
  outcome: inactive
[16]
  outcome: inactive

## O=C(NCc1cccnc1)C1CCCN(Cc2cnn(-c3ccccc3)c2-n2cccc2)C1 (stereo not given)
[1]
  activation: 83% (active)
[2]
  outcome: inactive
[3]
  outcome: inactive
[4]
  outcome: inactive
[5]
  outcome: inactive
[6]
  outcome: inactive
[7]
  outcome: inactive
[8]
  outcome: inactive
[9]
  outcome: inactive
[10]
  activation: 46% (active)
[11]
  outcome: inactive
[12]
  activation: 16.2% (active)
[13]
  outcome: inactive
[14]
  outcome: inactive
[15]
  outcome: inactive
[16]
  outcome: inactive

## CN(C)C(CNC(=S)Nc1cccc(Cl)c1)c1cccnc1 (stereo not given)
[1]
  activation: 77% (active)
[2]
  activation: 110% (active)
[3]
  outcome: inactive
[4]
  outcome: inactive
[5]
  outcome: inactive
[6]
  outcome: inactive
[7]
  outcome: inactive
[8]
  outcome: inactive
[9]
  outcome: inactive
[10]
  outcome: inactive
[11]
  outcome: inactive
[12]
  outcome: inactive
[13]
  outcome: inactive
[14]
  outcome: inactive
[15]
  outcome: inactive
[16]
  outcome: inactive

## COc1ccc(C(CNC(=O)CN2C(=O)NC3(CCCC3)C2=O)N(C)C)cc1 (stereo not given)
[1]
  activation: 121% (active)
[2]
  outcome: inactive
[3]
  outcome: inactive
[4]
  outcome: inactive
[5]
  outcome: inactive
[6]
  outcome: inactive
[7]
  outcome: inactive
[8]
  outcome: inactive
[9]
  outcome: inactive
[10]
  outcome: inactive
[11]
  outcome: inactive
[12]
  outcome: inactive
[13]
  outcome: inactive
[14]
  outcome: inactive
[15]
  outcome: inactive
[16]
  outcome: inactive

## CCOC(=O)C1CCCN(C(c2ccccn2)c2c(C)[nH]c3ccccc23)C1 (stereo not given)
[1]
  activation: 208% (active)
[2]
  outcome: inactive
[3]
  outcome: inactive
[4]
  outcome: inactive
[5]
  outcome: inactive
[6]
  outcome: inactive
[7]
  outcome: inactive
[8]
  outcome: inactive
[9]
  outcome: inactive
[10]
  activation: 31% (active)
[11]
  outcome: inactive
[12]
  activation: 34% (active)
[13]
  outcome: inactive
[14]
  outcome: inactive
[15]
  outcome: inactive
[16]
  outcome: inactive

## COc1ccc(C(CNC(=O)C(C)c2ccc3cc(OC)ccc3c2)N(C)C)cc1 (stereo not given)
[1]
  activation: 243% (active)
[2]
  activation: 98% (active)
[3]
  outcome: inactive
[4]
  outcome: inactive
[5]
  outcome: inactive
[6]
  outcome: inactive
[7]
  outcome: inactive
[8]
  outcome: inactive
[9]
  outcome: inactive
[10]
  activation: 63% (active)
[11]
  outcome: inactive
[12]
  activation: 8.72% (active)
[13]
  outcome: inactive
[14]
  outcome: inactive
[15]
  outcome: inactive
[16]
  outcome: inactive

## COc1cc(OC)cc(C(=O)NCCCN2CCN(CCCNC(=O)c3cc(OC)cc(OC)c3)CC2)c1
[1]
  activation: 121% (active)
[2]
  activation: 94% (active)
[3]
  outcome: inactive
[4]
  outcome: inactive
[5]
  outcome: inactive
[6]
  outcome: inactive
[7]
  outcome: inactive
[8]
  outcome: inactive
[9]
  outcome: inactive
[10]
  activation: 31.5% (active)
[11]
  outcome: inactive
[12]
  activation: 30.4% (active)
[13]
  outcome: inactive
[14]
  outcome: inactive
[15]
  outcome: inactive
[16]
  outcome: inactive

## Fc1ccc(C2CCNCC2COc2ccc3c(c2)OCO3)cc1 (stereo not given)
[1]
  activation: 202% (active)
[2]
  outcome: inactive
[3]
  outcome: inactive
[4]
  outcome: inactive
[5]
  outcome: inactive
[6]
  outcome: inactive
[7]
  outcome: inactive
[8]
  outcome: inactive
[9]
  outcome: inactive
[10]
  outcome: inactive
[11]
  outcome: inactive
[12]
  activation: 26.8% (active)
[13]
  outcome: inactive
[14]
  outcome: inactive
[15]
  activation: 15.8% (active)
[16]
  outcome: inactive

## O=C(CCC1CCCC1)c1c(O)c2ccccc2oc1=O
[1]
  activation: 222% (active)
[2]
  outcome: inactive
[3]
  outcome: inactive
[4]
  outcome: inactive
[5]
  outcome: inactive
[6]
  outcome: inactive
[7]
  outcome: inactive
[8]
  outcome: inactive
[9]
  outcome: inactive
[10]
  activation: 25% (active)
[11]
  outcome: inactive
[12]
  activation: 19.6% (active)
[13]
  outcome: inactive
[14]
  outcome: inactive
[15]
  activation: 51.5% (active)
[16]
  outcome: inactive

## Cc1sc2ncnc(NC3CCN(Cc4ccccc4)CC3)c2c1C
[1]
  activation: 240% (active)
[2]
  activation: 199% (active)
[3]
  outcome: inactive
[4]
  outcome: inactive
[5]
  outcome: inactive
[6]
  outcome: inactive
[7]
  outcome: inactive
[8]
  outcome: inactive
[9]
  outcome: inactive
[10]
  outcome: inactive
[11]
  outcome: inactive
[12]
  activation: 145% (active)
[13]
  outcome: inactive
[14]
  outcome: inactive
[15]
  outcome: inactive
[16]
  outcome: inactive

## Cc1ccc(Sc2cc(C(=O)NCCN(C)C)c3ccccc3n2)cc1
[1]
  activation: 91% (active)
[2]
  outcome: inactive
[3]
  outcome: inactive
[4]
  outcome: inactive
[5]
  outcome: inactive
[6]
  outcome: inactive
[7]
  outcome: inactive
[8]
  outcome: inactive
[9]
  outcome: inactive
[10]
  outcome: inactive
[11]
  outcome: inactive
[12]
  activation: 24.6% (active)
[13]
  outcome: inactive
[14]
  outcome: inactive
[15]
  outcome: inactive
[16]
  outcome: inactive

## Cc1cc(Br)ccc1OCCn1ccnc1
[1]
  outcome: inactive
[2]
  outcome: inactive
[3]
  outcome: inactive
[4]
  outcome: inactive
[5]
  outcome: inactive
[6]
  outcome: inactive
[7]
  outcome: inactive
[8]
  outcome: inactive
[9]
  outcome: inactive
[10]
  activation: 37.5% (active)
[11]
  outcome: inactive
[12]
  activation: 11.7% (active)
[13]
  outcome: inactive
[14]
  outcome: inactive
[15]
  outcome: inactive
[16]
  outcome: inactive

## CCCC(=O)NC(C)C(c1cccs1)N1CCN(c2ccccc2)CC1 (stereo not given)
[1]
  outcome: inactive
[2]
  outcome: inactive
[3]
  outcome: inactive
[4]
  outcome: inactive
[5]
  outcome: inactive
[6]
  outcome: inactive
[7]
  outcome: inactive
[8]
  outcome: inactive
[9]
  outcome: inactive
[10]
  activation: 38.5% (active)
[11]
  outcome: inactive
[12]
  outcome: inactive
[13]
  outcome: inactive
[14]
  outcome: inactive
[15]
  outcome: inactive
[16]
  outcome: inactive

## COc1cc(C(=O)NC(=S)NNC(=O)[C@H]2C[C@@H]2c2ccccc2)cc(OC)c1OC
[1]
  activation: 59% (active)
[2]
  outcome: inactive
[3]
  outcome: inactive
[4]
  outcome: inactive
[5]
  outcome: inactive
[6]
  outcome: inactive
[7]
  outcome: inactive
[8]
  outcome: inactive
[9]
  outcome: inactive
[10]
  activation: 34% (active)
[11]
  outcome: inactive
[12]
  activation: 63.3% (active)
[13]
  outcome: inactive
[14]
  outcome: inactive
[15]
  activation: 13.1% (active)
[16]
  outcome: inactive

## Cc1cc(OCCCCn2ccnc2)cc(C)c1Cl
[1]
  activation: 102% (active)
[2]
  outcome: inactive
[3]
  outcome: inactive
[4]
  outcome: inactive
[5]
  outcome: inactive
[6]
  outcome: inactive
[7]
  outcome: inactive
[8]
  outcome: inactive
[9]
  outcome: inactive
[10]
  activation: 50% (active)
[11]
  outcome: inactive
[12]
  activation: 20.1% (active)
[13]
  outcome: inactive
[14]
  outcome: inactive
[15]
  outcome: inactive
[16]
  outcome: inactive
